Test results taken from PubChem BioAssay.

Legend:
[1] = system: Human papillomavirus type 1a protein E7 (residues 44-93); assay: HPV1a E7 fragment binders on microarrays, primary screen, biochemical, small-molecule microarray, residues 44-93, 635 nm fluorescence (AID 1108); conditions: small-molecule microarray binding, fluorescence 635 nm; higher = more signal;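 also: E7 fragment applied at 1 µg/mL in TBST for 1 h at 4 C; score combines spot fluorescence with its signal to noise ratio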
[2] = modulators of HCV replicon luciferase signal, primary screen, HCV replication inhibitor project, Huh7 cells, luciferase reporter (AID 1109); conditions: 48 h, higher = more signal;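 also: huh7 hepatoma cells harbouring a luciferase neomycin HCV replicon reporter; luciferase luminescence as measure of HCV replicon replication; test concentration not given here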
[3] = target: Left-right determination factor 2 (Homo sapiens) (UniProt O00292); assay: LEFTY2 binders on small-molecule microarrays, primary screen, biochemical, small-molecule microarray, 635 nm fluorescence scan (AID 1110); conditions: LEFTY2 binding, higher = more signal
Sequence of Left-right determination factor 2 (Homo sapiens) (O00292 whole entry, looked up): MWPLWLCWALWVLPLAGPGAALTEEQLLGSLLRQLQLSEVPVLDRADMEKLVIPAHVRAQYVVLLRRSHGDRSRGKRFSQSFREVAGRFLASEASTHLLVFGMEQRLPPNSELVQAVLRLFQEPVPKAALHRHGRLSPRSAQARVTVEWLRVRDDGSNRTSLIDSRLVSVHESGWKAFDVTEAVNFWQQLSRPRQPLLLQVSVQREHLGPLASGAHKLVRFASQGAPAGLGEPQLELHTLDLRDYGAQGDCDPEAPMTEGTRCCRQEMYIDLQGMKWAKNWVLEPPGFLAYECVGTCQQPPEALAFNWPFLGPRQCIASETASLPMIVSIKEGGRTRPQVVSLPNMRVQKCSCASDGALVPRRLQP

[4] = target: Calmodulin-1 (Homo sapiens) (UniProt P0DP23); assay: CALM1 binders on microarrays, EGTA buffer, profiling panel, biochemical, small-molecule microarray, Cy5-labelled CALM1 (AID 1111); conditions: Cy5-CALM1 binding fluorescence, higher = more signal;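 also: labelled calmodulin applied in Tris saline Tween buffer holding calcium plus EGTA and DTT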
[5] = target: Calmodulin-1 (Homo sapiens) (UniProt P0DP23); assay: calcium-bound CALM1 binders on microarrays, profiling panel, artefact control for SMM control-protein annotation, biochemical, small-molecule microarray, Cy5-labelled CALM1, plus calcium (AID 1112); conditions: Cy5-CALM1 binding fluorescence, higher = more signal;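 also: score merges spot fluorescence with signal to noise from triplicate slides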
[6] = small-molecule microarray binders of probe aWnt5a, primary screen, biochemical, biotinylated probe, 635/667 nm fluorescence (AID 1113); conditions: higher = more signal;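 also: score merges 667 nm fluorescence intensity with signal-to-noise per printed feature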
[7] = small-molecule microarray binders of probe aShh, primary screen, biochemical, biotinylated probe, 635/667 nm fluorescence (AID 1114); conditions: higher = more signal;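 also: probe is biotin-labelled aShh protein from a stem cell growth factor screen; measures binding of labelled protein to compounds printed on the slide; score merges feature fluorescence at 667 nm with signal-to-noise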
[8] = small-molecule microarray binders of probe aNog, primary screen, biochemical, biotinylated probe, 635/667 nm fluorescence (AID 1115); conditions: higher = more signal;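 also: probe is biotinylated aNog protein used at 0.15 µg/mL for 1 h at 4 C; z-score combines 667 nm fluorescence of each spot with its signal to noise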
[9] = target: Torsin-1A-interacting protein 1 (Homo sapiens) (UniProt Q5JTV8); assay: LAP1 binders from COS7 cell lysate, primary screen, small-molecule microarray, 635/667 nm fluorescence (AID 1116); conditions: COS7-hLAP1 lysate binding, 635 nm fluorescence, higher = more signal
Sequence of Torsin-1A-interacting protein 1 (Homo sapiens) (Q5JTV8 whole entry, looked up): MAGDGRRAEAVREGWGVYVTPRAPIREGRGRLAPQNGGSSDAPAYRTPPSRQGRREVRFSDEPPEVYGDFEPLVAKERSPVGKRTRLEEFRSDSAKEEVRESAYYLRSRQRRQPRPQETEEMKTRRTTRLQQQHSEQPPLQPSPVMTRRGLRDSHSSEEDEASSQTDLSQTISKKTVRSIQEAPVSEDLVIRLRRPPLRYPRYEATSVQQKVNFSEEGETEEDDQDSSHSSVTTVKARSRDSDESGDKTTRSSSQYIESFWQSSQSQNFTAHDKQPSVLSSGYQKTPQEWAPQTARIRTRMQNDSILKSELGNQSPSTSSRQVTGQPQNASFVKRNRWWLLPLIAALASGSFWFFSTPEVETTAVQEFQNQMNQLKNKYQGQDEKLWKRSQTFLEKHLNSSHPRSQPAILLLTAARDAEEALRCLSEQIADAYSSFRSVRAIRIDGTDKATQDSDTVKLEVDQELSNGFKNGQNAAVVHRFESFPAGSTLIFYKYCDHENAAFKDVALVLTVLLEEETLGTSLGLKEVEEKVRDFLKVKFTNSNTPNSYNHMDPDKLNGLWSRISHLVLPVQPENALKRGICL

[10] = target: Alpha-bungarotoxin (Bungarus multicinctus) (UniProt P60615); assay: alpha-bungarotoxin binders on microarray, profiling panel, artefact control for SMM control protein annotation, biochemical, small-molecule microarray, Alexa647 label, 635/667 nm fluorescence (AID 1117); conditions: alpha-BTX-A647 binding fluorescence, higher = more signal
Sequence of Alpha-bungarotoxin (Bungarus multicinctus) (P60615 whole entry, looked up): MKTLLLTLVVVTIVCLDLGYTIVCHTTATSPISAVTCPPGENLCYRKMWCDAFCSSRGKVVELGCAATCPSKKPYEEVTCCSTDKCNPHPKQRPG

SMILES	composite z-score [1]	z-score [2]	composite z-score [3]	composite z-score [4]	composite z-score [5]	composite z-score [6]	composite z-score [7]	composite z-score [8]	composite z-score [9]	composite z-score [10]
COC(=O)C(CC#Cc1ccc2c(c1)[C@]1(C(=O)N2)[C@H](C(=O)O)[C@H]2C(=O)O[C@H](c3ccccc3)[C@H](c3ccccc3)N2[C@@H]1c1ccc(O)cc1)C(=O)OC	1.03	-0.374	-0.354	-0.345	0.0677	-0.124	-0.366	0.26	-0.273	-0.472
C=CC[C@]12N=C(c3ccc(OCCCO)cc3)O[C@H]1c1ccccc1N(Cc1ccccc1)C2=O	0.0023	-2.57	0.192	-0.162	0.438	0.0032	-0.0146	0.472	1.9	1.51
COC(=O)[C@@]1(Cc2ccc(OC)cc2)[C@H]2c3cc(C(=O)N(C)C)n(CCN4CNCC4=O)c3C[C@H]2CN1C(=O)c1ccccc1	-0.662	-0.422	0.149	0.866	0.701	0.164	-0.0793	-0.505	0.528	-0.124
C=CCC(OC(C)=O)[C@@H]1[C@@H](N(Cc2cccc3ccccc23)C(=O)c2ccc(-c3ccccc3)cc2)c2cc(OCCCO)ccc2N1C(=O)Cc1ccc(OC)cc1 (stereo not given in full)	0.144	-1.36	0.111	0.617	0.291	0.0479	0.149	-0.0907	-0.0944	0.373
CC(CO)N1C(=O)[C@@H]2C3C(=O)OCCC/C=C\[C@H]3OC23C=CCN(c2ccc4ccccc4c2)C(=O)[C@@H]13 (stereo not given in full)	-0.711	0.793	-1.22	0.0827	-0.0356	-0.127	-0.273	-0.0675	1.19	0.169
COCCn1c(C(=O)N2CCCC2)cc2c1C[C@H]1CN(C(=O)c3ccccc3)[C@@](Cc3ccc(F)cc3)(C(=O)OC)[C@@H]21	1.43	-1.42	-0.0638	2.41	0.954	0.402	0.636	-0.489	2.88	0.476
CC(C)c1ccc(NN2C(C(O)c3cc(C(F)(F)F)cc(C(F)(F)F)c3)C=CC3C(=O)N(c4ccccc4)C(=O)C32)cc1 (stereo not given)	1.35	-0.748	-0.931	1.55	0.647	-0.0704	0.37	0.897	0.831	0.817
O=C1NC(=O)C2C1C=CC(C(O)Cc1ccccc1)N2Nc1ccc(Cl)cc1Cl (stereo not given)	-1.97	0.458	-1.29	1.73	0.634	-0.0825	0.171	0.155	0.588	1.57
COCCCNC(=O)[C@@]1(Cc2ccccc2)N=C(c2ccc(OCCCO)cc2)O[C@H]1c1ccccc1	0.53	-1.39	-0.582	2.34	1.05	-0.174	-0.36	-0.442	1.96	2.34
O=C1NC(=O)C2C1C=CC(C(O)c1ccccc1)N2Nc1ccc(Cl)cc1Cl (stereo not given)	1.39	-1.25	0.628	2.13	1.09	0.17	0.412	1.44	1.98	1.55
CN(C)C(=O)[C@@]1(Cc2ccccc2)N=C(c2ccc(OCCCO)cc2)O[C@H]1c1ccccc1N=[N+]=[N-]	1.42	-2.79	-0.0506	1.09	0.0779	0.178	-0.0146	-0.482	0.491	0.567
CC(C)C[C@H]1NC(=O)[C@@]23C(=O)N[C@@H](Cc4ccccc4)C2[C@H](C)[C@@]2(C)O[C@H]2C3/C=C/C/C=C\CNC(=O)[C@H](Cc2ccccc2)NC1=O (stereo not given in full)	1.06	-1.32	0.452	-0.434	-0.578	-0.0735	-0.0553	-0.194	-0.225	-0.0973
COC(=O)C(CC#Cc1ccc2c(c1)[C@]1(C(=O)N2)[C@H](c2ccc(O)cc2)N2[C@H](c3ccccc3)[C@H](c3ccccc3)OC(=O)[C@H]2[C@@H]1C(=O)Nc1nc2ccccc2s1)C(=O)OC	1.39	-0.322	0.651	1.26	0.213	0.0998	0.191	0.535	1.63	1.62
CN1C(=O)C2C=CC(C(O)C3CCCCC3)N(Nc3ccc([N+](=O)[O-])cc3[N+](=O)[O-])C2C1=O (stereo not given)	1.28	-0.613	0.0511	1.42	0.377	-0.0472	0.13	1.59	1.28	1.34
C=CC[C@]1(C(=O)N2CCCCC2)N=C(c2ccc(OCCCO)cc2)O[C@H]1c1ccccc1	0.254	-1.98	0.32	0.0382	-0.0541	0.15	-0.155	2.28	1.55	0.741
O=C1NCC(=O)N2[C@@H]1C[C@@H](C(=O)O)[C@H]2c1cccc(OCCO)c1	1.57	0.19	1.68	2.17	1.1	1.38	3.13	3.62	4.92	2.04
COc1ccc([Si](C)(C)[C@H]2[C@H](CCO)O[C@@]3(C(=O)N(Cc4ccc(N5C(=O)COc6ccccc65)cc4)c4ccccc43)[C@@H]2C)cc1	0.49	-4.92	-1.45	0.471	0.601	-0.147	-0.153	0.201	-0.373	0.11
CC(=O)NCCCC[C@@H]1NC(=O)[C@@H]2C[C@H](C(=O)NCCCCN(C)C)[C@H](c3cccc(OCCO)c3)N2C1=O	-0.426	0.471	-0.419	0.017	0.0573	-0.0944	0.0048	-0.0474	-1.4	0.473
COCCOC(=O)N1C(=O)[C@@]2(c3cc(C#CC4=CCCCC4)ccc31)[C@H](C(=O)N1CCc3cc(OC)c(OC)cc3C1)[C@H]1C(=O)O[C@H](c3ccccc3)[C@H](c3ccccc3)N1[C@@H]2c1ccc(OCCO)cc1	1.07	-0.44	0.744	0.526	0.269	0.048	-0.428	0.575	0.929	1.07
CC(C)N1C(=O)c2ccccc2[C@](C)(C(=O)NCc2ccccc2)[C@@H]1c1ccc(CO)cc1	-0.375	0.0554	-1	-0.742	-0.514	-0.0735	-0.19	-0.141	1.13	-0.491
CCCC#C[Si](O[C@H](CC)c1cn([C@H](CO)Cc2ccccc2)nn1)(C(C)C)C(C)C	1.08	-0.256	0.728	0.486	-0.0381	0.0597	-0.0866	0.26	0.761	0.701
CC(C)(C)OC(=O)CC[C@@]12N=C(c3ccc(OCCCO)cc3)O[C@@H]1c1ccccc1N(CCS(=O)(=O)c1ccccc1)C2=O	1.08	-0.831	0.374	0.887	0.105	-0.0203	-0.0035	-0.335	0.642	1.35
Cc1ccc(S[C@]2(C(=O)NC(C)C)CC(=O)N(Cc3ccccc3Cl)[C@@H]2c2ccc(CO)cc2I)cc1	0.472	-2.47	-2.08	0.0453	-0.174	-0.252	-0.283	-0.158	-0.252	1.33
O=C1C[C@]2(c3ccc([N+](=O)[O-])cc3)C(=O)N(CCN3CCOCC3)c3cc(CO)ccc3[C@H]2N1C1CCCCC1	-1.26	-0.809	-0.91	-0.146	0.0884	-0.363	-0.211	-0.405	-0.308	-0.251
CC(=O)NCCCC[C@@H]1NC(=O)[C@@H]2C[C@H](C(=O)NCCCCCCNC(=O)CS)[C@H](c3cccc(OCCO)c3)N2C1=O	0.517	-0.938	0.221	0.572	0.361	0.0004	-0.142	-0.196	0.16	0.505
CCOC(=O)C[C@H]1[C@H](OC(=O)c2ccc(C(=O)c3ccccc3)cc2)[C@@H](NC(=O)c2ccc(-c3ccccc3)cc2)c2cc(OCCCO)ccc2N1C(=O)c1ccccc1	1.3	-1.1	0.342	0.228	-0.119	0.193	-0.0709	-0.632	0.191	0.706
CN(C)CCCNC(=O)[C@@]1(c2ccc([N+](=O)[O-])cc2)CC(=O)N(C2CCCCC2)[C@@H]1c1ccc(CO)cc1I	1.41	-3.46	-0.104	-0.0828	-0.245	-0.0721	-0.147	-0.606	0.46	1.03
